MRP resist rev: reversal of MRP1-mediated doxorubicin resistance, primary screen, H69AR cells, doxorubicin co-treatment; H69AR cells + 2 uM doxorubicin, CellTiter-Glo, 72 h; differential viability (reversal), % at 10 µM; hit rate 0.04% among 85,000;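 active = viability drop by adding the cancer drug above about 55%, with treated viability meeting a 40% cutoff, limit read from the data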;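 note: viability without doxorubicin minus viability with 2 µM doxorubicin for each compound; larger differential means the compound sensitizes cells more to doxorubicin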
MRP-1 activ: H69AR viability gain despite doxorubicin, primary screen, MRP-1 activator project, H69AR cells, CellTiter-Glo; hit rate 0.61% among 140,000; AID 799, 2007; viability increase, % at 10 µM; viability rescue;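 active = viability gain under doxorubicin at or above a set limit, the compound median plus 3 SD, cut at about 4.7% in these data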;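 note: MRP-1 overexpressing cells given doxorubicin 25 µM after compound pretreatment; 18-22 h compound pretreatment then 72 h with doxorubicin before readout; 0% = doxorubicin-only wells and 100% = vehicle-treated cells without doxorubicin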
Phagocytosis inh: inhibitors of macrophage phagocytosis, primary screen, imaging, J774A.1 cells, IgG beads. AID 1029, 2008. J774A.1 macrophage IgG-bead phagocytosis. hit rate 0.07% among 110,000. inhibition, % at 5 µM;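 active = inhibition above the mean of the plate negative controls plus 5 SD, cut at about 13% in these data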;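 note: phagocytic index as fraction of beads internalized from green versus red external bead signal; plate controls were DMSO negative control for no effect and cytochalasin-D positive control for full effect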
Numbers without * were called inactive; . = not tested or not shown; + = active, no number; [ ] = another dose, or the depositor's remark. An excerpt weighted towards active compounds, which were near 0.69% of everything screened.

SMILES | MRP resist rev | MRP-1 activ | Phagocytosis inh
COc1cccc(C2CC(c3ccccc3OC)n3ncnc3N2)c1 (configuration not stated) | -42 | -4 | 0
O=C1c2cccc3cccc(c23)C(=O)N1c1cccnc1 | -19 | 3 | -2
O=C(CSCc1ccc(Cl)cc1)Nc1nccs1 | 9 | 1 | .
C=CCNC(=S)NNC(=O)COc1ccc(Br)cc1 | . | 6.4* | -10
O=C(CSCc1ccccc1)Nc1ccc(F)c(F)c1 | . | 4.7* | -1
CCCCCN(C(=O)NC(=O)Nc1ccc(C)cc1)S(=O)(=O)c1ccccc1 | . | 0 | -5
COc1ccc(C(=O)Nc2ccc(S(=O)(=O)Nc3nccnc3OC)cc2)cc1 | . | 6.2* | 1
Cc1nn(Cc2ccccc2)c(C)c1NC(=O)c1noc2c1CCc1ccccc1-2 | 18 | 6.5* | 0
O=C1OC(Nc2ccccn2)c2ccccc21 (configuration not stated) | -17 | 32* | -1
Cc1nc(N2CCN(S(=O)(=O)c3ccc(F)cc3)CC2)c2c(C)c(C)sc2n1 | -2 | . | -1
O=C1/C(=C/c2cccs2)N=C(c2cccs2)N1Nc1ccccc1 | 3 | 2 | 0
CCc1sc(C(=O)Nc2ccc(F)cc2C)cc1C | . | -1 | -9
O=C(Nc1nnc(SCC(=O)N2CCOCC2)s1)c1ccccc1Cl | . | -3 | 37*[artifact]
CCC(Oc1ccccc1)C(=O)Nc1nnc(C(F)(F)F)s1 (configuration not stated) | 9 | 10* | -1
O=C1c2ccsc2SCCN1Cc1c(Cl)cccc1Cl | 9 | 7.0* | 0
CCOC(=O)C1=C(C)N=C2SC(CC)C(=O)N2C1c1cccc(F)c1 (configuration not stated) | 4 | 6.3* | -1
COc1ccc(NC(=O)C2CCCN2S(=O)(=O)c2ccc(F)cc2)cc1 (configuration not stated) | 8 | 0 | 0
CCOC(=O)CCCSc1nnc(CCCCCN2C(=O)c3cccc4cccc(c34)C2=O)o1 | . | 0 | -7
O=C(Cn1cnc2c(cnn2-c2ccccc2)c1=O)N1CCOCC1 | -10 | -2 | -1
Cc1ccc(-c2cc3cccc[n+]3cc2-c2ccc(C)cc2)cc1 | . | -4 | 4
O=C(Nc1nncs1)C1COc2ccccc2O1 (configuration not stated) | 16 | -2 | -2
Cc1ccc(NC(=S)N2CCOCC2)cc1 | . | -1 | 1
O=C(Cc1ccccc1)NN1C(=O)C2C3C=CC(C4CC34)C2C1=O (configuration not stated) | . | -1 | -8
Cc1ccc(N(C)S(=O)(=O)c2cccc(C(=O)Oc3ccc4c(C)cc(=O)oc4c3)c2)cc1 | . | 4.8* | -4
CCc1nc2ccccc2c(C(=O)OCC(=O)Nc2cccc(S(=O)(=O)N3CCOCC3)c2)c1C | -25 | -5 | .
SMILES | MRP resist rev | MRP-1 activ | Phagocytosis inh
CC[n+]1c(/C=C/C=C/N(C(C)=O)c2ccccc2)sc2cc(OC)ccc21 | . | -4 | 70*[fluoresces]
CN(C)C(=O)COC(=O)/C=C/c1ccccc1[N+](=O)[O-] | 6 | -3 | 0
CCC(Sc1nccn1C)C(=O)Nc1nnc(C)s1 (configuration not stated) | 1 | 7.3* | 0
CC1=C(C(=O)Nc2ccccc2)C(c2ccccc2)N2C(=O)CSC2=N1 (configuration not stated) | -1 | -1 | 0
O=C(CC1SC(=O)N(Cc2ccc(Cl)cc2)C1=O)Nc1nccs1 (configuration not stated) | . | 12* | -7
Cc1cc(C)c(C(=O)CSC2=NC(N)=C(C#N)C3(CCCCC3)C2C(N)=O)cc1C (configuration not stated) | -3 | -5 | 0
CC(C)(C)NC(=O)C(c1c[nH]c2ccccc12)N(C(=O)Cn1nnc(-c2ccc(Cl)cc2)n1)c1ccccc1F (configuration not stated) | . | -1 | -6
CCN(CC)c1ccc(NC(=O)OC)cc1 | 13 | 1 | -1
O=[N+]([O-])c1ccc(O)c(N=Cc2sc3ccccc3c2O)c1 | . | 5.5* | -1
CCOCCCn1c(=N)c(C(=O)Nc2cc(C)on2)cc2c(=O)n3ccccc3nc21 | 7 | . | .
COc1ccc(CN=C2NC(=O)CC(C(=O)Nc3ccccc3C)S2)cc1 (configuration not stated) | . | 6.0* | -3
O=C1/C(=C\c2cccs2)N=C(c2cccs2)N1Nc1ccccc1 | 8 | 6.9* | 1
N#C/C(=C\c1cn(CCOc2ccccc2)c2ccccc12)C(=O)NCc1cccs1 | . | -3 | 1
Nc1nnc(SCc2ccccc2Cl)s1 | 9 | 0 | 7
COc1ccc(/C=C/C(=O)NCc2cnn(C)c2C)cc1COc1ccc(Br)cc1 | . | 5.3* | .
COc1cccc(/C=N/NC(=O)C(=O)NCc2ccco2)c1OC | . | -2 | 4
COC(=O)c1ccc(NC(=O)C2CCN(C(=O)c3cc(OC)c(OC)c(OC)c3)CC2)cc1 | 13 | 0 | 1
COc1cc(C(=O)Nc2ccc3c(c2)Cc2cc(NC(=O)c4cc(OC)c(OC)c(OC)c4)ccc2-3)cc(OC)c1OC | . | -5 | -4
CCN(CC)S(=O)(=O)c1cc(NC(=O)COC(=O)CCC(=O)c2ccc(F)cc2)ccc1C | . | -2 | -1
O=C1CC(N2CCN(c3ccccc3F)CC2)C(=O)N1c1ccc(F)cc1 (configuration not stated) | -1 | . | .
CCCn1c2c(c(O)c(C(=O)Nc3nccs3)c1=O)CCCC2 | 10 | -1 | -1
Cc1cc(Cl)ccc1OCC(=O)OCC(=O)Nc1ccc(F)c([N+](=O)[O-])c1 | . | -1 | 0
Cc1ccc(Nc2nc(N)nc(CN3CCN(c4ccccc4)CC3)n2)cc1Cl | -5 | -4 | +
CCC(/C=C1\Sc2ccc(OC)cc2N1CCO)=C\c1sc2ccc(OC)cc2[n+]1CCO | . | -4 | +[fluoresces]
O=C(CC1C(=O)N(c2ccccc2)C(=S)N1c1ccccc1)c1ccc(Br)cc1 (configuration not stated) | . | 4.7* | -14
SMILES | MRP resist rev | MRP-1 activ | Phagocytosis inh
COc1ccccc1-c1coc2cc(OC(=O)/C=C/c3ccccc3)ccc2c1=O | . | -3 | -11
COc1nccnc1NS(=O)(=O)c1ccc(NS(=O)(=O)c2ccc(NC(C)=O)cc2)cc1 | -15 | -2 | .
CCOC(=O)c1c(-c2ccccc2)csc1NC(=O)c1cc2ccccc2oc1=O | . | -1 | -3
CC(C)CCC(C)N=Cc1c(O)n(Cc2ccccc2)c(=O)c2ccccc12 (configuration not stated) | -4 | 0 | 0
Cn1nnc(NC(=O)COc2ccc(C3CCCCC3)cc2)n1 | 13 | 5.3* | 2
Cn1c(COc2ccccc2)nnc1SCc1nc2ccccc2[nH]1 | 11 | 0 | 1
CC(/C=N/N1CCN(c2ccccc2)CC1)=C\c1ccccc1 | . | -1 | -1
O=C(CSCc1ccc(Cl)cc1)N/N=C/c1c(Cl)cccc1Cl | . | 2 | -13
N#C/C(=N\Nc1ccc(Cl)cc1)C(=N)N1CCCCC1 | 3 | 0 | 2
CCOC(=O)CN(C(=O)CSc1nnc(CNc2ccc(F)cc2)n1C)c1ccccc1 | 9 | -2 | 2

Screening results: PubChem, several laboratories
